These results are taken from PubChem BioAssay (Tox21).

Inconclusive results are not listed. Unmarked numbers belong to inactive results. Activity calls are given as the source filed them. Unless noted, calls come from the whole dose curve; as a rule, active = well fitted curve in the direction sought with a large enough effect in the repeat runs; inconclusive = weak or mixed curves; inactive = no such curve, though single readings can be large; an effect the other way counts as inactive or inconclusive. Positions of bridges follow the written chain, without caps; N, C: chain ends. Non-standard residues stand in square brackets, D forms with d. Residues, ends and D or L forms follow the SMILES beside them. *: point of attachment. X2 = CC[C@H](C)CCCCC(=O)*; Dab = NCC[C@H](N)C(=O)O

A short description of test [1]: qHTS assay to identify aromatase inhibitors - cell viability counter screen (AID 743084).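 Note: cells stimulated with testosterone during compound exposure; nearly all actives have a fitted effect of over 55% in size.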 Note: potency is the fitted concentration of half-maximal effect. In general terms: qHTS replaces the single test concentration by a dilution series.
The target in test [2] is Aryl hydrocarbon receptor (Homo sapiens) (UniProt P35869). In words: qHTS assay to identify small molecule that activate the aryl hydrocarbon receptor (AhR) signaling pathway (AID 743085).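 Note: HG2L7.5c1 human HepG2 liver cells with stably integrated DRE-driven firefly reporter; series mostly up to about 70 µM; nearly all actives have a fitted effect of over 15% in size.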 Put shortly: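 HepG2 cells (HG2L7.5c1) stably carrying a firefly luciferase reporter driven by 20 dioxin responsive elements were exposed to compound for 24 h at 37C after a 5 h settling period; luminescence rise (ONE-Glo) indicated activation.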
Chain of Aryl hydrocarbon receptor (Homo sapiens) (P35869 whole entry, looked up): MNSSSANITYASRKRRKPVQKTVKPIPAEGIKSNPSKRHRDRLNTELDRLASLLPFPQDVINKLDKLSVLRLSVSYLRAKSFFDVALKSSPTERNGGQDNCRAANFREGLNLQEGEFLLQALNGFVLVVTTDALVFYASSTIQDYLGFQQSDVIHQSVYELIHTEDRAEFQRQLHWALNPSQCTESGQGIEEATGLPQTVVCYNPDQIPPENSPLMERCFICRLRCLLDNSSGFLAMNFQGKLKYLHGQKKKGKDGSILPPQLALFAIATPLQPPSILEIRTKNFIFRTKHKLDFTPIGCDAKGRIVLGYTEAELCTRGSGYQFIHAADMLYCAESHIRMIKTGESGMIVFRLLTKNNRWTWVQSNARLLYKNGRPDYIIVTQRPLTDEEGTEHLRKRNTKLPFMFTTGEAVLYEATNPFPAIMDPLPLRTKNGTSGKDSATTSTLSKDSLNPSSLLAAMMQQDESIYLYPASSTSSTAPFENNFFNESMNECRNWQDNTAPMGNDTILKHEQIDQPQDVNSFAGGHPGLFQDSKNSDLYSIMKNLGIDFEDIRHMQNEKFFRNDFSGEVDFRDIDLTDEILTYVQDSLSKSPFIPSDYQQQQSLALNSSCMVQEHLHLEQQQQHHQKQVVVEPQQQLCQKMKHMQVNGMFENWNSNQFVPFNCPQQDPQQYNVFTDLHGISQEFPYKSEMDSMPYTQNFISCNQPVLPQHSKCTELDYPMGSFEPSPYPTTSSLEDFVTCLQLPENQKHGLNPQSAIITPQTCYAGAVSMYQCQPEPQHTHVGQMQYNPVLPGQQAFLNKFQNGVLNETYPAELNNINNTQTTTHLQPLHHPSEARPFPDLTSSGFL

Test [3] is described as follows: qHTS assay to identify small molecule that activate the aryl hydrocarbon receptor (AhR) signaling pathway - cell viability counter screen (AID 743086). Note: nearly all actives have a fitted effect of over 45% in size. Note: potency is the fitted concentration of half-maximal effect. The method, boiled down:
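HepG2-AhR-luc (HG2L7.5c1) cells, 4000/well, treated 24 h at 37 C with compound; viability measured as CellTiter-Fluor fluorescence after 30 min in the same wells as the luciferase read.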

For test [4], the target named is Peroxisome proliferator-activated receptor gamma (Homo sapiens) (UniProt P37231). Kind of test: qHTS assay to identify small molecule agonists of the peroxisome proliferator-activated receptor gamma (PPARg) signaling pathway (AID 743094; active = well fitted activation curve with a large enough effect in the signal ratio in the repeat runs, not every such curve was filed as active; the % refers to the signal ratio). Put shortly:
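HEK293H PPARg-bla cells, 5 h settle at 37C/5% CO2; compound (DMSO) 17 h, 37C; B/G FRET substrate 1 h RT; fluorescence intensity read-out. qHTS format.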

Test [5] can be described thus: qHTS assay to identify small molecule phospholipidosis (PLD) inducers (AID 1259344; active = well fitted curve in the direction sought with a large enough effect; an effect the other way counts as inactive or inconclusive). The method, boiled down:
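Image-based: LipidTOX Red pit count/intensity per well and per cell; HepG2, 24 h compound at 37 C, PFA fixation, Hoechst counterstain.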

In test [6] the target is Nuclear receptor subfamily 1 group I member 2 (Rattus norvegicus) (UniProt Q9R1A7). Kind of test: Rat pregnane X receptor (rPXR) activation by small molecules, qHTS assay (AID 1346983). Note: nearly all actives have a fitted effect of over 20% in size. Note: potency is the fitted concentration of half-maximal effect. The following applies: rPXR luciferase reporter cells, One-Glo luminescence, 24 h; max activation: stronger effect = higher value. Put shortly:
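Cell-based rPXR activation assay: rPXR cells, 2,000 per well, rested 5hr at 37 C, then exposed to compounds in DMSO for 24 hr at 37 C. Luciferase activity read by One-Glo luminescence after 30 min at room temperature.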

Test [7] concerns the target Nuclear receptor subfamily 1 group I member 2 (Homo sapiens) (UniProt O75469). Kind of test: CYP3A4 induction through human pregnane X receptor (PXR) by small molecules, qHTS assay (AID 1346984). Note: nearly all actives have a fitted effect of over 40% in size. The method, boiled down: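 HepG2-derived DPX-2 line carrying PXR plus a CYP3A4-promoter luciferase reporter; cells plated 5 hr, compound-exposed 24 hr at 37C. CYP3A4 activity probed with 3uM (final) Luciferin-IPA for 3hr, then luciferase read after One-Glo.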

The target is the same in test [8]. Kind of test: Human pregnane X receptor (PXR) activation by small molecules, qHTS assay (AID 1346985). Note: nearly all actives have a fitted effect of over 40% in size. Put shortly: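 DPX-2 cells (HepG2 co-transfected with a PXR response element and a CYP3A4-promoter luciferase construct) were seeded at 2,000 per well, rested 5 hr at 37C, then exposed to DMSO-dissolved compounds for 24 hr. Activation was read as luciferase luminescence.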
% is set by controls: 0 for no effect and ±100 for the full control effect.

Chain of Nuclear receptor subfamily 1 group I member 2 (Rattus norvegicus) (Q9R1A7 whole entry, looked up): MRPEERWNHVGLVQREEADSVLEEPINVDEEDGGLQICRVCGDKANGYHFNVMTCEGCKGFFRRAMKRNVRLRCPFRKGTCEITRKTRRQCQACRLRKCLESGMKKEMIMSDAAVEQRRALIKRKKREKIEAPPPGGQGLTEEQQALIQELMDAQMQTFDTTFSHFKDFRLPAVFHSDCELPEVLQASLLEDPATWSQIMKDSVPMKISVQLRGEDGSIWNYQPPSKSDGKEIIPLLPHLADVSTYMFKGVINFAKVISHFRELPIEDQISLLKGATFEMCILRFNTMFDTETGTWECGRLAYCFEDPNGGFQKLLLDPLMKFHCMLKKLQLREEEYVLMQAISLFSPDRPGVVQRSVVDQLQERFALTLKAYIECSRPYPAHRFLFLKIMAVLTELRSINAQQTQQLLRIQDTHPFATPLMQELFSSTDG
Chain of Peroxisome proliferator-activated receptor gamma (Homo sapiens) (P37231 whole entry, looked up): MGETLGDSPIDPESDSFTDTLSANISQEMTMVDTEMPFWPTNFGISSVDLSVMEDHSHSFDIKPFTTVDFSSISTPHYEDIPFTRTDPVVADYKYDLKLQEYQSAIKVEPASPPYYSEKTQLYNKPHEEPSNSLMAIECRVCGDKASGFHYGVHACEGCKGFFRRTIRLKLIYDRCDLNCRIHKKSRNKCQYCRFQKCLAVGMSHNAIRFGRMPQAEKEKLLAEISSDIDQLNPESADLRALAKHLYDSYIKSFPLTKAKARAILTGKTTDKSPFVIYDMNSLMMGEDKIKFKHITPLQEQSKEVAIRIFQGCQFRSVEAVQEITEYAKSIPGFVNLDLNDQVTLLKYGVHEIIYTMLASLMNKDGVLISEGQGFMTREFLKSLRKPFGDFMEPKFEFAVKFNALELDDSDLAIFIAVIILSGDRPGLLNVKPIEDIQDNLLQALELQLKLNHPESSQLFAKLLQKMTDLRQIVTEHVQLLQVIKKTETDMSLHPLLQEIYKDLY

Consider `C[C@@](Cc1ccc(O)c(O)c1)(NN)C(=O)O`, for which the Potency entry in test [1], in test [2], in test [3], in test [4], in test [5] and in test [7] was “inactive” in each case. Besides, the Potency entry in test [8] was “inactive”. For the same molecule, the max activation in test [6] was -6.63%.
`O=C(O)CO.[NH2-].[NH2-].[Pt+2]`: the Potency entry in test [1], in test [2], in test [3], in test [4], in test [5] and in test [7] was “inactive” each time. Also, in test [8], the Potency entry is “inactive”. Also, the max activation in test [6] is -2.14%.
For `COC(=O)[C@@H](N)CS`, the Potency entry in test [1], in test [2], in test [3], in test [4], in test [5] and in test [7] was “inactive” in each case. Further, in test [8], the Potency entry is “inactive”. For the same molecule, in test [6], the max activation is 0.531%.
Turning to `CC(C)[C@H](N)C(=O)OCC(CO)OCn1cnc2c(=O)[nH]c(N)nc21` (stereo partly specified), the Potency result in test [1], in test [2], in test [3], in test [4], in test [5] and in test [7] was “inactive” each time. Also, in test [8], the Potency entry is “inactive”. In test [6], the max activation is -3.1%.
On to `CCOC(=O)[C@@H](N)CS`, for which the Potency result in test [1], in test [2], in test [3], in test [4], in test [5] and in test [7] was “inactive” in each case. Also, in test [8], the Potency entry is “inactive”. In addition, in test [6], the max activation is -2.02%.
Turning to `Cc1cc(-c2ccc(N=Nc3c(S(=O)(=O)O)cc4cc(S(=O)(=O)O)cc(N)c4c3O)c(C)c2)ccc1N=Nc1c(S(=O)(=O)O)cc2cc(S(=O)(=O)O)cc(N)c2c1O`, the Potency in test [1] was 13.3 µM (active); in test [3], 15 µM (active). The Potency entry in test [2], in test [4], in test [5], in test [7] and in test [8] was “inactive” each time. For the same molecule, the max activation in test [6] was -20.2%.
Take `CC(=O)O[C@]1(C(C)=O)CC[C@H]2[C@@H]3CCC4=CC(=O)CC[C@]4(C)[C@@]3(F)[C@@H](O)C[C@@]21C`: the Potency entry in test [1], in test [2], in test [3], in test [4], in test [5] and in test [7] was “inactive” in each case. Also, the Potency result in test [8] was “inactive”. Moreover, in test [6], the Potency is 3.55 µM (active).
Consider `CCCCC(O)c1ccccc1` (stereo unspecified), for which the Potency result in test [1], in test [2], in test [3], in test [4], in test [5] and in test [7] was “inactive” each time. The Potency entry in test [8] was “inactive”. For the same molecule, in test [6], the max activation is -0.82%.
In the case of `O=C(COc1ccc(Cl)cc1)OCCNC12CC3CC(CC(C3)C1)C2`, the Potency result in test [1], in test [2], in test [3], in test [4], in test [5] and in test [7] was “inactive” each time. Moreover, in test [8], the Potency entry was “inactive”. For the same molecule, in test [6], the max activation was -5.06%.
Consider `CO[C@@]1(NC(=O)C2SC(=C(C(N)=O)C(=O)O)S2)C(=O)N2C(C(=O)O)=C(CSc3nnnn3C)CS[C@@H]21` (stereo partly specified), for which the Potency result in test [1], in test [2], in test [3], in test [4], in test [5] and in test [7] was “inactive” each time. For the same molecule, the Potency result in test [8] was “inactive”. The max activation in test [6] was -1.7%.
For the molecule `CC(C)[C@@H](N)C(=O)O`, the Potency entry in test [1], in test [2], in test [3], in test [4], in test [5] and in test [7] was “inactive” each time. Further, in test [8], the Potency entry was “inactive”. Moreover, the max activation in test [6] was 2.42%.
As for `COc1ccc(/C=C/C(=O)OCCC(C)C)cc1`, the Potency result in test [1], in test [2], in test [3], in test [4], in test [5] and in test [7] was “inactive” each time. In addition, the Potency entry in test [8] is “inactive”. In addition, the max activation in test [6] is 9.31%.
In the case of `CCCc1ccc(C(=O)O)cc1`, the Potency result in test [1], in test [2], in test [3], in test [4], in test [5] and in test [7] was “inactive” throughout. Also, the Potency result in test [8] was “inactive”. The max activation in test [6] was -2.43%.
Turning to `CN[C@@H]1[C@H](O[C@H]2[C@H](O[C@H]3[C@H](O)[C@@H](O)[C@H](N=C(N)N)[C@@H](O)[C@@H]3N=C(N)N)O[C@@H](C)[C@]2(O)C=O)O[C@@H](CO)[C@H](O)[C@H]1O`, the Potency entry in test [1], in test [2], in test [3], in test [4], in test [5] and in test [7] was “inactive” each time. Also, the Potency result in test [8] was “inactive”. For the same molecule, the max activation in test [6] is -1.83%.
Regarding `CC[C@H](C)CCCCC(=O)N[C@@H](CCN)C(=O)N[C@H](C(=O)N[C@@H](CCN)C(=O)N[C@H]1CCNC(=O)[C@@H]([C@H](C)O)NC(=O)[C@H](CCN)NC(=O)[C@H](CCN)NC(=O)[C@H](CC(C)C)NC(=O)[C@@H](CC(C)C)NC(=O)[C@H](CCN)NC1=O)[C@@H](C)O` (X2-[Dab]T[Dab][Dab][Dab][dL]L[Dab][Dab][dT]; lactam 4-C), the Potency entry in test [1], in test [2], in test [3], in test [4], in test [5] and in test [7] was “inactive” in each case. In test [8], the Potency entry was “inactive”. For the same molecule, the max activation in test [6] is -4.02%.
As for `CC(C)(C)CC(C)(C)c1cc(Cc2cc(C(C)(C)CC(C)(C)C)cc(-n3nc4ccccc4n3)c2O)c(O)c(-n2nc3ccccc3n2)c1`, the Potency result in test [1], in test [2], in test [3], in test [4], in test [5] and in test [7] was “inactive” throughout. In test [8], the Potency result is “inactive”. Moreover, the max activation in test [6] is -3.34%.
Take `CCCCC/C=C\CCC(=O)N[C@H]1[C@H](Oc2c3cc4cc2Oc2ccc(cc2Cl)[C@@H](O[C@@H]2O[C@H](CO)[C@@H](O)[C@H](O)[C@H]2NC(C)=O)[C@@H]2NC(=O)[C@H](NC(=O)[C@@H]4NC(=O)[C@H]4NC(=O)[C@@H](Cc5ccc(c(Cl)c5)O3)NC(=O)[C@H](N)c3ccc(O)c(c3)Oc3cc(O)cc4c3)c3ccc(O)c(c3)-c3c(O[C@H]4O[C@H](CO)[C@@H](O)[C@H](O)[C@@H]4O)cc(O)cc3[C@@H](C(=O)O)NC2=O)O[C@H](CO)[C@@H](O)[C@@H]1O`: the Potency result in test [1], in test [2], in test [3], in test [4], in test [5] and in test [7] was “inactive” each time. Also, in test [8], the Potency entry is “inactive”. Also, the max activation in test [6] was 0.769%.
